A short description of experiment [1]: qHTS assay to identify small molecule HDAC inhibitors (AID 1259364).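 Note: wild-type HCT-116 cells with endogenous class I/II HDAC activity; top concentration of the series differs between compounds; nearly all actives have a fitted effect of over 45% in size.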 An outline of the steps:
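HCT-116 (wild type), 1,500 cells/well, overnight; compound 2 hr 37C 5% CO2; HDAC-Glo I/II reagent 30 min RT; luminescence readout.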
(Quantitative high-throughput screening tests each substance at several concentrations.)

The nature of experiment [2]: qHTS assay to identify small molecule HDAC inhibitors - cell viability counter screen (AID 1259365). Note: series mostly up to about 92 µM; nearly all actives have a fitted effect of over 50% in size. An outline of the steps:
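Counter screen in wild-type HCT-116 cells: compounds dissolved in DMSO are pin-transferred onto overnight-plated cells and left 2hr at 37C. ATP-based CellTiter-Glo luminescence then measures viable cells.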

Experiment [3] is described as follows: qHTS assay to identify small molecule agonists of the sonic hedgehog signaling (Shh) pathway - cell viability counter screen (AID 1259366). Note: nearly all actives have a fitted effect of over 50% in size. Note: potency is the fitted concentration of half-maximal effect. An outline of the steps:
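Cells are plated at 2,000 per well and left 4hr at 37C, 5% CO2 before compound addition. After 23hr of treatment, CellTiter-Fluor reagent is added for 1hr at 37C and fluorescence is measured.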

Experiment [4] in a line: qHTS assay to identify small molecule antagonists of the sonic hedgehog signaling (Shh) pathway - cell viability counter screen (AID 1259367). Note: nearly all actives have a fitted effect of over 55% in size. Note: potency is the fitted concentration of half-maximal effect. A digest of the protocol: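 Tox21 library chemicals were tested on a Gli1-Luc NIH/3T3 clone (2,000 cells/well) stimulated by conditioned medium; viability was quantified as fluorescence from CellTiter-Fluor reagent added at 23 hr.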

The nature of experiment [5]: qHTS assay to identify small molecule agonists of the sonic hedgehog signaling (Shh) pathway (AID 1259368; calls by dose curve;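 note: NIH/3T3-derived 3T3Gli1-Luc cells carrying a stable Gli1-driven firefly luciferase reporter; series mostly up to about 92 µM; nearly all actives have a fitted effect of over 15% in size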). An outline of the steps:
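Read-out: firefly luciferase luminescence from a Gli1 response element reporter stably integrated in NIH/3T3-derived 3T3Gli1-Luc cells, measured 30 min at room temperature after reagent addition. Compound exposure lasted 24 hr at 37 C, 5% CO2.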

Experiment [6] is described as follows: qHTS assay to identify small molecule antagonists of the sonic hedgehog signaling (Shh) pathway (AID 1259369; calls by dose curve; note: nearly all actives have a fitted effect of over 45% in size; note: potency is the fitted concentration of half-maximal effect). A digest of the protocol:
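Luminescence readout: firefly Luc under Gli1 response element in 3T3Gli1-Luc cells (NIH/3T3 clone). Antagonist mode, stimulation by conditioned medium; compound exposure 24hr at 37 C, 5% CO2.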

The target of experiment [7] is Estrogen receptor beta (Homo sapiens) (UniProt Q92731). The experiment can be described thus: qHTS assay to identify small molecule agonists of the estrogen receptor beta (ER-beta) signaling pathway (AID 1259377; active = well fitted activation curve with a large enough effect in the signal ratio in the repeat runs, not every such curve was filed as active; the % refers to the signal ratio). An outline of the steps:
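Agonist mode cell assay in GripTite HEK293T cells expressing an ER-beta fusion that drives beta-lactamase from an Upstream Activator Sequence; 16 hr compound exposure at 37C, then 2 h LiveBLAzer B/G FRET substrate at room temperature, fluorescence read-out.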

Where “and” joins values, the source holds several entries; their conditions need not be identical. Equal entries are not always repeated. Inconclusive results are not listed. Some structures have more than one record in an assay (separate samples or runs), and their calls can disagree. Calls of active or inactive are those of the source. Unless noted, calls come from the whole dose curve; as a rule, active = well fitted curve in the direction sought with a large enough effect in the repeat runs; inconclusive = weak or mixed curves; inactive = no such curve, though single readings can be large; an effect the other way counts as inactive or inconclusive.

Sequence of Estrogen receptor beta (Homo sapiens) (Q92731 whole entry, looked up, the tested form may be a part): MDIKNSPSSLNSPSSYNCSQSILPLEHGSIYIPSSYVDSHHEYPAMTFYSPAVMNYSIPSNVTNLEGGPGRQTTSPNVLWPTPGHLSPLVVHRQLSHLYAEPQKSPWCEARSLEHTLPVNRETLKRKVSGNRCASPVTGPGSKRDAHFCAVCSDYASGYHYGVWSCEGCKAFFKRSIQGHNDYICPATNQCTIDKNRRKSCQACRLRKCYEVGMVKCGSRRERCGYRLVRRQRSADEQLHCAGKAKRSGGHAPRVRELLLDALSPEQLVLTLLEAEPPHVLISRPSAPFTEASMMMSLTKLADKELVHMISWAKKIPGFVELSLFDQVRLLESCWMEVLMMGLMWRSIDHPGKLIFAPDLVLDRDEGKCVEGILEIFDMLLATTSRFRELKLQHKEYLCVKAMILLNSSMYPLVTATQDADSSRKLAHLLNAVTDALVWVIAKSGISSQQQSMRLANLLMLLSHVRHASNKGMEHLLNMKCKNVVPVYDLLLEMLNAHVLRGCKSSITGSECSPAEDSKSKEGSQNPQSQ

Turning to `O=C1CC2(CCCC2)CC(=O)N1CCCCN1CCN(c2ncccn2)CC1`, the Potency result in experiment [1], in experiment [2], in experiment [3], in experiment [4] and in experiment [5] was “inactive” throughout. For the same compound, in experiment [6], the Potency is 19.3 µM (active) and inactive.
Take `CC(C)(C)c1ccccc1`: the Potency entry in experiment [1], in experiment [2], in experiment [3], in experiment [4], in experiment [5] and in experiment [6] was “inactive” in each case. In addition, the outcome in experiment [7] was inactive.
In the case of `COC(c1ccccc1)(c1ccccc1)[C@H](Oc1nc(C)cc(C)n1)C(=O)O`, the Potency result in experiment [1], in experiment [2], in experiment [3], in experiment [4], in experiment [5] and in experiment [6] was “inactive” throughout. In experiment [7], the outcome was inactive.
As for `CC(C)(C)NC(=O)[C@@H]1CN(Cc2cccnc2)CCN1C[C@@H](O)C[C@@H](Cc1ccccc1)C(=O)N[C@H]1c2ccccc2C[C@H]1O`, the Potency entry in experiment [1], in experiment [2], in experiment [5] and in experiment [6] was “inactive” throughout.
With `CC(N)=O`, the Potency entry in experiment [1], in experiment [2], in experiment [3], in experiment [4], in experiment [5] and in experiment [6] was “inactive” throughout. Moreover, in experiment [7], the outcome was inactive.
With `CC(C)(C)c1ccc(O)c(C(C)(C)C)c1`, the Potency result in experiment [1] and in experiment [5] was “inactive” throughout. Besides, the compound was called inactive in experiment [7].
`COc1ccc(COC(C)=O)cc1`: the Potency result in experiment [1], in experiment [2], in experiment [3], in experiment [4], in experiment [5] and in experiment [6] was “inactive” each time.
On to `CNCCC(Oc1ccc(C(F)(F)F)cc1)c1ccccc1` (centres undefined), for which the Potency entry in experiment [1], in experiment [2] and in experiment [5] was “inactive” each time. Also, the Potency in experiment [3] is 60.3 µM (active) and 29.8 µM (active); in experiment [4] it was 26.9 µM (active) and 29.8 µM (active); in experiment [6], 15.2 µM (active). The compound was classed as inactive in experiment [7].
Consider `CC1=C(C=O)C(C)(C)CC=C1`, for which the Potency entry in experiment [1], in experiment [2], in experiment [3], in experiment [4] and in experiment [5] was “inactive” each time.
In the case of `CCC(=O)/C=C/C1C(C)=CCCC1(C)C` (centres undefined), the Potency result in experiment [1], in experiment [2], in experiment [3], in experiment [4], in experiment [5] and in experiment [6] was “inactive” each time. Also, the compound was classed as inactive in experiment [7].
On to `O`, for which the Potency result in experiment [1], in experiment [2], in experiment [3], in experiment [4] and in experiment [5] was “inactive” in each case.
`Cc1cccc2n[nH]nc12`: the Potency entry in experiment [1], in experiment [2], in experiment [3], in experiment [4], in experiment [5] and in experiment [6] was “inactive” in each case.
Take `O=C(Cl)c1cccc(C(=O)Cl)c1`: the Potency entry in experiment [1], in experiment [2], in experiment [3], in experiment [4], in experiment [5] and in experiment [6] was “inactive” in each case. Further, the call in experiment [7] was inactive.
Turning to `CNC1(C)C2CCC(C2)C1(C)C` (centres undefined), the Potency entry in experiment [1], in experiment [2], in experiment [3], in experiment [4], in experiment [5] and in experiment [6] was “inactive” in each case.
For `CCC(CO)(CO)COCC(CC)(CO)CO`, the Potency entry in experiment [1], in experiment [2], in experiment [3], in experiment [4], in experiment [5] and in experiment [6] was “inactive” each time. Besides, in experiment [7], the compound was called inactive.
Regarding `Nc1cc(S(=O)(=O)O)cc2cc(S(=O)(=O)O)cc(O)c12`, the Potency result in experiment [1], in experiment [2], in experiment [3], in experiment [5] and in experiment [6] was “inactive” throughout.
For `CC[C@]1(O)C[C@@H]2CN(CCc3c([nH]c4ccccc34)[C@@](C(=O)OC)(c3cc4c(cc3OC)N(C)[C@H]3[C@@](O)(C(=O)OC)[C@H](OC(C)=O)[C@]5(CC)C=CCN6CC[C@]43[C@@H]65)C2)C1`, the Potency result in experiment [1], in experiment [2] and in experiment [5] was “inactive” in each case. Further, the figures for the Potency in experiment [3], in experiment [4] and in experiment [6] were 11.9 µM (active), 29.8 nM (active) and 0.0376 µM (active), respectively.
With `CC(C)C(=O)c1c(C(C)C)nn2ccccc12`, the Potency entry in experiment [1], in experiment [2], in experiment [3], in experiment [4] and in experiment [5] was “inactive” each time.
Turning to `CCc1cc(C(C)(C)C)c(O)c(C(C)(C)C)c1`, the Potency entry in experiment [1], in experiment [2], in experiment [3], in experiment [4], in experiment [5] and in experiment [6] was “inactive” throughout.
Consider `NC12CC3CC(CC(C3)C1)C2`, for which the Potency entry in experiment [1], in experiment [2], in experiment [3], in experiment [4] and in experiment [5] was “inactive” throughout.
For `O=C(O)c1cn(-c2ccc(F)cc2)c2cc(N3CCNCC3)c(F)cc2c1=O`, the Potency result in experiment [1], in experiment [2], in experiment [3], in experiment [4], in experiment [5] and in experiment [6] was “inactive” throughout.
For `Cc1ccnc2c1NC(=O)c1cccnc1N2C1CC1`, the Potency result in experiment [1], in experiment [2], in experiment [3], in experiment [4], in experiment [5] and in experiment [6] was “inactive” throughout. For the same compound, the compound was classed as inactive in experiment [7].
Regarding `CCCCCCC(O)CCCCCCCCCCC(=O)O` (centres undefined), the Potency result in experiment [1], in experiment [2], in experiment [3], in experiment [4] and in experiment [5] was “inactive” throughout. In experiment [6], the Potency is 27.4 µM (active). In addition, the call in experiment [7] was inactive.
With `COC(=O)[C@H]1[C@H]2C[C@@H]3c4[nH]c5cc(OC)ccc5c4CCN3C[C@H]2C[C@@H](OC(=O)c2cc(OC)c(OC)c(OC)c2)[C@@H]1OC`, the Potency entry in experiment [1], in experiment [2], in experiment [3], in experiment [4] and in experiment [5] was “inactive” throughout. In addition, the Potency in experiment [6] was 12.2 µM (active) and 15.8 µM (active) and 23.7 µM (active).
For the compound `CC1COc2c(N3CCN(C)CC3)c(F)cc3c(=O)c(C(=O)O)cn1c23` (centres undefined), the Potency entry in experiment [1], in experiment [2], in experiment [3], in experiment [4], in experiment [5] and in experiment [6] was “inactive” each time.
On to `CCCN[C@H]1CCc2nc(N)sc2C1`, for which the Potency entry in experiment [1], in experiment [2], in experiment [3], in experiment [4], in experiment [5] and in experiment [6] was “inactive” each time.
On to `CCN(CC)CCOc1ccc(/C(=C(\Cl)c2ccccc2)c2ccccc2)cc1`, for which the Potency entry in experiment [1], in experiment [2], in experiment [4] and in experiment [5] was “inactive” each time. The Potency in experiment [6] is 17.6 µM (active).
On to `CCOC(=O)C(C)C(C)=O` (centres undefined), for which the Potency entry in experiment [1], in experiment [2], in experiment [3], in experiment [4], in experiment [5] and in experiment [6] was “inactive” each time. Further, the result in experiment [7] was inactive.
Take `Cc1occc(=O)c1OC(=O)C(C)C`: the Potency result in experiment [1], in experiment [2], in experiment [3], in experiment [4], in experiment [5] and in experiment [6] was “inactive” each time. Moreover, the result in experiment [7] was inactive.

The values above are taken from PubChem BioAssay (Tox21).
